This passage reports Potency results from PubChem BioAssay (Tox21).

SMILES strings stand for the structures. Inconclusive results are not listed. Activity calls are given as the source filed them. Unless noted, calls come from the whole dose curve; as a rule, active = well fitted curve in the direction sought with a large enough effect in the repeat runs; inconclusive = weak or mixed curves; inactive = no such curve, though single readings can be large; an effect the other way counts as inactive or inconclusive.

Experiment [1] is described as follows: Caspase-3/7 induction in HepG2 cells by small molecules, qHTS assay (AID 1346978). Note: nearly all actives have a fitted effect of over 15% in size. Note: potency is the fitted concentration of half-maximal effect. The procedure, abridged:
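Wild-type HepG2 cells, 2,000/well, settled 5 hr at 37 C and 5% CO2, then compound-treated for 17 hr; caspase-3/7 activity read by luminescent Caspase-Glo 3/7 after 30 min at room temperature.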

Experiment [2] is described as follows: Caspase-3/7 induction in CHO-K1 cells by small molecules, qHTS cell viability counter screen (AID 1346979). Note: nearly all actives have a fitted effect of over 35% in size. Note: potency is the fitted concentration of half-maximal effect. In a few lines:
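Viability readout by fluorescence (CellTiter-Fluor) on wild-type CHO-K1 cells exposed for 16hr at 37C and 5% CO2 to compounds delivered in DMSO; reagent incubated 1hr before reading.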

The nature of experiment [3]: Caspase-3/7 induction in CHO-K1 cells by small molecules, qHTS assay (AID 1346980). Note: nearly all actives have a fitted effect of over 15% in size. Note: potency is the fitted concentration of half-maximal effect. The procedure, abridged:
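Wild-type CHO-K1 cells exposed to compounds for 17hr at 37 C, 5% CO2. Caspase-3/7 activity then measured by Caspase-Glo 3/7 luminescence after 30min at room temperature.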

Experiment [4] can be described thus: Caspase-3/7 induction in HepG2 cells by small molecules, qHTS cell viability counter screen (AID 1346981). Note: nearly all actives have a fitted effect of over 30% in size. Note: potency is the fitted concentration of half-maximal effect. In a few lines: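 Cell viability is measured as a cytotoxicity counter screen alongside the Caspase-Glo 3/7 readout in identical wells. Wild-type HepG2 cells are treated with test compounds for 16 hr at 37 C before CellTiter-Fluor addition and a 1-hr incubation.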

The target in experiment [5] is Nuclear receptor subfamily 1 group I member 2 (Homo sapiens) (UniProt O75469). Briefly: Human pregnane X receptor (PXR) small molecule agonists, qHTS assay (AID 1346982). Note: nearly all actives have a fitted effect of over 35% in size. Note: potency is the fitted concentration of half-maximal effect. The procedure, abridged: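 Cells: HepG2 stably carrying PXR-Luc. Medium held 5% charcoal-stripped FBS. Compounds in DMSO added after 5 hr plating, incubated 24 hr, then luminescence quantified with ONE-Glo.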
Nuclear receptor subfamily 1 group I member 2 (Homo sapiens), sequence (O75469 whole entry, looked up): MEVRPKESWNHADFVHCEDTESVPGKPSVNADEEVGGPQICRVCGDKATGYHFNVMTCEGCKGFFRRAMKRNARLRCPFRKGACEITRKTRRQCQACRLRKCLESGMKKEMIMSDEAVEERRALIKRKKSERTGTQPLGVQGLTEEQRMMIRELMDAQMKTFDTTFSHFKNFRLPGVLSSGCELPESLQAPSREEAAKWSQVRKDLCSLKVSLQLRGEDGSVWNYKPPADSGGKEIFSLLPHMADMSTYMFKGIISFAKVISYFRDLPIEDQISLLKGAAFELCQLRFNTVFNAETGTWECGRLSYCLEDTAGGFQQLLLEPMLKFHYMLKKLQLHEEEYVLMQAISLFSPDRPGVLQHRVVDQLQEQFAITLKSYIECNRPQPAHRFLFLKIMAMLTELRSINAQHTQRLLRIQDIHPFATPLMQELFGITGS

Experiment [6] deals with Acetylcholinesterase (Homo sapiens) (UniProt P22303). Briefly: Acetylcholinesterase (AChE) small molecule antagonists: colormetric cell-based qHTS assay (AID 1347395; calls by dose curve; note: nearly all actives have a fitted effect of over 30% in size). The procedure, abridged:
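Homogeneous whole-cell format. SH-SY5Y cells seeded overnight, dosed with compound (30 min, 37 C, 5% CO2), then given DTNB/acetylthiocholine cocktail for 90 min at 37 C; colorimetric signal.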

The target is the same in experiment [7]. Briefly: Acetylcholinesterase (AChE) small molecule antagonists: enzyme-based qHTS assay (AID 1347397; calls by dose curve; note: nearly all actives have a fitted effect of over 55% in size). Particulars: Potency: AChE enzyme activity inhibition. The procedure, abridged: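 Colorimetric DTNB read-out of thiocholine released from acetylthiocholine by recombinant human AChE (50 mU/mL as dispensed). Compounds were preincubated 30 min at RT before substrate/DTNB addition, with a 10 min RT reaction.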

For experiment [8] the target is unchanged. Briefly: Acetylcholinesterase (AChE) small molecule antagonists: fluorescence cell-based qHTS assay (AID 1347398; calls by dose curve; note: nearly all actives have a fitted effect of over 50% in size). Particulars: Potency: AChE activity. The procedure, abridged: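 SH-SY5Y, 2,000 cells/well, attached overnight; cmpd 30 min 37 C; acetylthiocholine/Thiolite Green cocktail 40 min RT; fluorescence Ex/Em 490/520 nm.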
For experiment [9] the target is unchanged. Briefly: Acetylcholinesterase (AChE) small molecule antagonists: enzyme-based qHTS assay with human liver microsomes (AID 1347399; calls by dose curve; note: nearly all actives have a fitted effect of over 60% in size). Particulars: Potency: qHTS inhibition. In a few lines:
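Recombinant human AChE (50 mU/mL in the enzyme mix) and human liver microsomes (0.25 mg/mL final) were preincubated with compound and NADPH (0.25 mg/mL final) for 30 min at 37 C. Acetylthiocholine/DTNB was then added; thiocholine was read colorimetrically after 10 min at room temperature.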

Experiment [10] deals with Cytochrome P450 2D6 (Homo sapiens) (UniProt P10635). Briefly: Cytochrome P450 Family 2 Subfamily D Member 6 (CYP2D6) small molecule antagonists: luciferase reporter qHTS assay (AID 1671196). Note: nearly all actives have a fitted effect of over 50% in size. Note: potency is the fitted concentration of half-maximal effect. The procedure, abridged: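 Enzyme and proluciferin substrate were first combined with test chemical for 10 min at room temperature. Adding NADPH regeneration solution started a 1 h reaction, stopped with luciferin detection reagent and read by luminescence 20 min later.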
Cytochrome P450 2D6 (Homo sapiens), sequence (P10635 whole entry, looked up): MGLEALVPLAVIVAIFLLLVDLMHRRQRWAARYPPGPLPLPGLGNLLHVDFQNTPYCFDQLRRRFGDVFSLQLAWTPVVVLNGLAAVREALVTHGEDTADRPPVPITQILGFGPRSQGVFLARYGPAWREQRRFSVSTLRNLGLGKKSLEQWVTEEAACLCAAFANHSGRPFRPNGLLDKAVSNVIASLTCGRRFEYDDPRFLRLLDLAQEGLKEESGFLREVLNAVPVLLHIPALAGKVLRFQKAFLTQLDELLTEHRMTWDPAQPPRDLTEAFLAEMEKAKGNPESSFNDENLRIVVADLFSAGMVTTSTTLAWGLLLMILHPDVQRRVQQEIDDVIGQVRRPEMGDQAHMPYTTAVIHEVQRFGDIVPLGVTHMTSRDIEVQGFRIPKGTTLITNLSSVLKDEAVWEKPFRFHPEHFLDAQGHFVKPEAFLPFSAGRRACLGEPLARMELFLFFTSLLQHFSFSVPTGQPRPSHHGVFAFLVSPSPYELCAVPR

For experiment [11], the target named is Cytochrome P450 2C9 (Homo sapiens) (UniProt P11712). Briefly: Cytochrome P450 Family 2 Subfamily C Member 9 (CYP2C9) small molecule antagonists: luciferase reporter qHTS assay (AID 1671198). Note: nearly all actives have a fitted effect of over 50% in size. Note: potency is the fitted concentration of half-maximal effect. The procedure, abridged: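 P450-Glo proluciferin substrate with CYP2C9 enzyme; 10 min RT preincubation, then NADPH regeneration 1 h at 37C; luciferin detection reagent 20 min RT, luminescence in relative luminescence units.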
Cytochrome P450 2C9 (Homo sapiens), sequence (P11712 whole entry, looked up): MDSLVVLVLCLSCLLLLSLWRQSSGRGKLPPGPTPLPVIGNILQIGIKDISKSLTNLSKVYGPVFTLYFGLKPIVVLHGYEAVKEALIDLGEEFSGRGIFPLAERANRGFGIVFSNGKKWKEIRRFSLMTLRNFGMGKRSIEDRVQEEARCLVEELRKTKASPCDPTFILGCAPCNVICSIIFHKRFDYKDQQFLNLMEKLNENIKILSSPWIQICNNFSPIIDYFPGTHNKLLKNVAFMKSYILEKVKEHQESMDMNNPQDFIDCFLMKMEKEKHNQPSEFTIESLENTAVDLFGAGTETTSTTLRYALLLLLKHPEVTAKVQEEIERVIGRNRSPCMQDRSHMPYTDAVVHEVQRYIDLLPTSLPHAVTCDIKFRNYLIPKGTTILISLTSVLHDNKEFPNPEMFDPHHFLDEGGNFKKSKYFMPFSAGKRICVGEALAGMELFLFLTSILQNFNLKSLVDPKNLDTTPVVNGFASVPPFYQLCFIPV

The target in experiment [12] is Cytochrome P450 1A2 (Homo sapiens) (UniProt P05177). Briefly: Cytochrome P450 Family 1 Subfamily A Member 2 (CYP1A2) small molecule antagonists: luciferase reporter qHTS assay (AID 1671199). Note: nearly all actives have a fitted effect of over 50% in size. Note: potency is the fitted concentration of half-maximal effect. In a few lines:
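Compounds were incubated with CYP1A2 and a luminogenic proluciferin substrate for 10 min at room temperature before the reaction was started with NADPH regeneration solution. After 1 h, detection reagent was added and light output, proportional to CYP activity, was recorded.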

In experiment [13] the target is Voltage-gated inwardly rectifying potassium channel KCNH2 (Homo sapiens) (UniProt Q12809). Briefly: Human Ether-a-go-go-Related Gene (hERG) channel small molecule antagonists: fluorescence cell-based qHTS assay (AID 1671200). Note: nearly all actives have a fitted effect of over 50% in size. Note: potency is the fitted concentration of half-maximal effect. The procedure, abridged: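 Thallium served as the potassium surrogate; its influx into dye-loaded U2OS cells carrying the channel was measured by fluorescence over 2 min.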
Voltage-gated inwardly rectifying potassium channel KCNH2 (Homo sapiens), sequence (Q12809 whole entry, looked up): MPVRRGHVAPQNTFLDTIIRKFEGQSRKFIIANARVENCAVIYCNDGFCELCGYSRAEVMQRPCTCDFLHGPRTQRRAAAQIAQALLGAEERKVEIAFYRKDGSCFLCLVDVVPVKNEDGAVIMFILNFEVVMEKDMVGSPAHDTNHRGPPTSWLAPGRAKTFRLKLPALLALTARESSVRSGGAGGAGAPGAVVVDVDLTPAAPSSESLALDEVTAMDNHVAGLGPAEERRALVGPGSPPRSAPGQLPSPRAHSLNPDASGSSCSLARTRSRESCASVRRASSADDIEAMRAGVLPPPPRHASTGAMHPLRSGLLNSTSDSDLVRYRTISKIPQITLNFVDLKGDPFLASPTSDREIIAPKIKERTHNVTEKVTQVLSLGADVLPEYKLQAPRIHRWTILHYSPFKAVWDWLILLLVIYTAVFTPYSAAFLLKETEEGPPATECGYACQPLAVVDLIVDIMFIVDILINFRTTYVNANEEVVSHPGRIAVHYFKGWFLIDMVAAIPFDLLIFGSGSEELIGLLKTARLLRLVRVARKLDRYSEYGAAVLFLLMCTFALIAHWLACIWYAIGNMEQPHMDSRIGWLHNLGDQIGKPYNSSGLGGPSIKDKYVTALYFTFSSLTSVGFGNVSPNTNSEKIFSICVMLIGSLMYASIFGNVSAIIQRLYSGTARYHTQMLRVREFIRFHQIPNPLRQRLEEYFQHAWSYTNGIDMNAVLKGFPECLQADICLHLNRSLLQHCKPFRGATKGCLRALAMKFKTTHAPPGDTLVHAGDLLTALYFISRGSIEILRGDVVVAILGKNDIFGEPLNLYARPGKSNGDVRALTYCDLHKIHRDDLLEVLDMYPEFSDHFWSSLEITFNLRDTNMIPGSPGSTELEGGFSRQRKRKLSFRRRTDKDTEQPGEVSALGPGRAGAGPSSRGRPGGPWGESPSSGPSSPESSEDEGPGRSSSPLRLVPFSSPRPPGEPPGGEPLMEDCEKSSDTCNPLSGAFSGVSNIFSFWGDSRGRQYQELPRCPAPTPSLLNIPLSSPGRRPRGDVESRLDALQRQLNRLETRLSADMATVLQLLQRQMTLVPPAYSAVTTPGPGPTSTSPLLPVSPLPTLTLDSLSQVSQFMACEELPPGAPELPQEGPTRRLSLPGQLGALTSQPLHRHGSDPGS

In experiment [14] the target is Cytochrome P450 3A4 (Homo sapiens) (UniProt P08684). Briefly: Cytochrome P450 Family 3 Subfamily A Member 4 (CYP3A4) small molecule antagonists: luciferase reporter qHTS assay (AID 1671201). Note: nearly all actives have a fitted effect of over 50% in size. Note: potency is the fitted concentration of half-maximal effect. The procedure, abridged:
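Relative luminescence units after 20 min with luciferin detection reagent served as read-out. Beforehand, CYP3A4 turned over a proluciferin substrate for 1 h at room temperature with NADPH regeneration, following 10 min compound preincubation.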

Experiment [15] deals with Cytochrome P450 2C19 (Homo sapiens) (UniProt P33261). Briefly: Cytochrome P450 Family 2 Subfamily C Member 19 (CYP2C19) small molecule antagonists: luciferase reporter qHTS assay (AID 1671197). Note: nearly all actives have a fitted effect of over 65% in size. Note: potency is the fitted concentration of half-maximal effect. In a few lines:
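P450-Glo CYP2C19 screening system; proluciferin substrate; DMSO compound stocks; 10 min RT preincubation; NADPH regeneration, 1 h at 37C; luciferin detection reagent, 20 min RT; luminescence as RLU.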

Cytochrome P450 3A4 (Homo sapiens), sequence (P08684 whole entry, looked up): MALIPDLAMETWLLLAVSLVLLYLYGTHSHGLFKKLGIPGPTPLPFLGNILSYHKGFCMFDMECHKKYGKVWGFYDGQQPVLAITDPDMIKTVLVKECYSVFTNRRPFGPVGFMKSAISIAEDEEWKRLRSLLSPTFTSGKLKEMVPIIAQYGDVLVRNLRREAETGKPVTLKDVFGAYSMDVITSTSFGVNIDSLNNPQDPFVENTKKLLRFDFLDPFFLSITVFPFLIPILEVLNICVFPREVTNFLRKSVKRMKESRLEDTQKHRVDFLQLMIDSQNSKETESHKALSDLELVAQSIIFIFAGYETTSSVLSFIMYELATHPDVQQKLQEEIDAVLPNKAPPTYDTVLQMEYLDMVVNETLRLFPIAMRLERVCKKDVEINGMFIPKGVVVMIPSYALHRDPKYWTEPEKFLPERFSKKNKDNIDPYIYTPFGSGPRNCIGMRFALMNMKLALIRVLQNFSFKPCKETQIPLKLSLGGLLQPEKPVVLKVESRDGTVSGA
Acetylcholinesterase (Homo sapiens), sequence (P22303 whole entry, looked up): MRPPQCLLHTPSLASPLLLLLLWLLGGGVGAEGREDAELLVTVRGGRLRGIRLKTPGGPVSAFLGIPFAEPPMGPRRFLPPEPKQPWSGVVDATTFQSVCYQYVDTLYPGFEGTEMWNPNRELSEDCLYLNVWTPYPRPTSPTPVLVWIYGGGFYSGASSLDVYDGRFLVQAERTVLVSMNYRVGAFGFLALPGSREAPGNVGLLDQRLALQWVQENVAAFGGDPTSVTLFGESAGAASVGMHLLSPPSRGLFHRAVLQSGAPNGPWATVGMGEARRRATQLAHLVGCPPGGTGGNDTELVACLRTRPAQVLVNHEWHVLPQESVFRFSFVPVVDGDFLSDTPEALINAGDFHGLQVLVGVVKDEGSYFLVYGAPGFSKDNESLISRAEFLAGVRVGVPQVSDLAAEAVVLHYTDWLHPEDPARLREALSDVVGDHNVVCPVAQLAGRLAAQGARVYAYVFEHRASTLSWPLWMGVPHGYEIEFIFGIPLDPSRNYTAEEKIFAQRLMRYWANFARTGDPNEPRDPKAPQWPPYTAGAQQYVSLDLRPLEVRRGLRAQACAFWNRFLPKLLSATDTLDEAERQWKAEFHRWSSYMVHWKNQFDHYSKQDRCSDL
Cytochrome P450 1A2 (Homo sapiens), sequence (P05177 whole entry, looked up): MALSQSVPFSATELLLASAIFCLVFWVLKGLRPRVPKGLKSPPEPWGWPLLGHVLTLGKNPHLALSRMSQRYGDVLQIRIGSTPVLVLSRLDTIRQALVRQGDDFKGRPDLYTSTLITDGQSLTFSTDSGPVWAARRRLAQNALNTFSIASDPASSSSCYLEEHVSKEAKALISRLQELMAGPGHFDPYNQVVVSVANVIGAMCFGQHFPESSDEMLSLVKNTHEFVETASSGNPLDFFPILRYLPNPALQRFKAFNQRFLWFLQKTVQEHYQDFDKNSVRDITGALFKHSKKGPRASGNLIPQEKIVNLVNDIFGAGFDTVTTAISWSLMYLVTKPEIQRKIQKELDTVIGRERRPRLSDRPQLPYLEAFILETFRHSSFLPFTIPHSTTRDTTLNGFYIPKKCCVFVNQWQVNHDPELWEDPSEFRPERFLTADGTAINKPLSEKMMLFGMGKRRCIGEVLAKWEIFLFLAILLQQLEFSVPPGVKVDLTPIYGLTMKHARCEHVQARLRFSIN
Cytochrome P450 2C19 (Homo sapiens), sequence (P33261 whole entry, looked up): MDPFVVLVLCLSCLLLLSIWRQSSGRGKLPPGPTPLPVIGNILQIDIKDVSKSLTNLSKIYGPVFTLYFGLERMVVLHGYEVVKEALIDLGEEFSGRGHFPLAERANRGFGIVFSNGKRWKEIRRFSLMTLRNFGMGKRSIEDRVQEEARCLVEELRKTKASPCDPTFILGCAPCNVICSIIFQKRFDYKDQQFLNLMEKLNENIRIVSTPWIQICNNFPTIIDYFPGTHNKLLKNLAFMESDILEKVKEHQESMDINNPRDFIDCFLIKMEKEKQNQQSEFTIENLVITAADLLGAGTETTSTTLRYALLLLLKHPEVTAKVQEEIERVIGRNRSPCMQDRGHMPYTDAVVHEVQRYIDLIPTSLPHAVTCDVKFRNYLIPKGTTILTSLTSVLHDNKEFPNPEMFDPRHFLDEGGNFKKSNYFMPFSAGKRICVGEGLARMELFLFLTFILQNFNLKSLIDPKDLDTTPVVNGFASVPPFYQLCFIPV

Turning to `O=NN(CCO)CCO`, the Potency result in experiment [1], in experiment [2], in [3], in experiment [4], in experiment [5] and in experiment [6] was “inactive” in each case. Moreover, the Potency entry in experiment [7], in experiment [8], in experiment [9], in [10], in experiment [11] and in experiment [12] was “inactive” throughout. The Potency entry in experiment [13] and in experiment [14] was “inactive” throughout.
As to `O=C(Nc1ccc(F)cc1F)c1cccnc1Oc1cccc(C(F)(F)F)c1`, the Potency entry in [1], in experiment [2], in [3], in experiment [4], in experiment [6] and in experiment [7] was “inactive” each time. Also, the Potency entry in [8], in experiment [9], in experiment [10], in [13] and in [14] was “inactive” each time. In addition, the Potency in [5] was 4.24 µM (active).
On to `[F][Sn]([c]1ccccc1)([c]1ccccc1)[c]1ccccc1`, for which the Potency in experiment [1] is 0.193 µM (active); in experiment [2], 0.0433 µM (active); in experiment [3], 0.0611 µM (active); in experiment [4], 1.22 µM (active); in experiment [5] it was 0.077 µM (active); in [10], 2.83 µM (active). Also, the Potency in [11] is 2 µM (active); in experiment [13], 3.09 µM (active). Besides, the Potency entry in experiment [6], in [7], in experiment [8], in [9] and in experiment [12] was “inactive” each time.
In the case of `CN1[C@@H]2CC[C@H]1CC(O)C2` (stereo partly drawn), the Potency entry in experiment [1], in [2], in experiment [3], in experiment [4], in experiment [5] and in [6] was “inactive” in each case. Besides, the Potency entry in experiment [8], in experiment [9], in experiment [10], in experiment [11], in [12] and in [13] was “inactive” each time. Also, the Potency entry in experiment [14] is “inactive”.
On to `CCC[CH2][Sn]([CH2]CCC)([CH2]CCC)[CH2]CCC`, for which the Potency in experiment [1] is 68.6 µM (active); in [2], 9.69 µM (active); in experiment [3], 17.2 µM (active); in experiment [4], 61.1 µM (active); in [5] it was 6.11 µM (active); in experiment [10] it was 20 µM (active). Besides, the Potency in experiment [15] is 35.6 µM (active). Moreover, the Potency result in [6], in [7], in experiment [8], in [9] and in experiment [14] was “inactive” in each case.
`Nc1ccc(N=Nc2ccccc2)cc1`: the Potency result in [1], in experiment [3], in [6], in [7], in experiment [8] and in experiment [9] was “inactive” in each case. Further, in experiment [13], the Potency entry was “inactive”. For the same compound, the Potency in experiment [2] was 29.8 µM (active); in [4], 36.4 µM (active); in experiment [5], 27.3 µM (active); in [15], 12.6 µM (active); in experiment [11], 12.6 µM (active); in experiment [12], 4.61 µM (active).
For the compound `O=c1[nH]c2cc(Cl)ccc2n1C1CCNCC1`, the Potency result in experiment [1], in experiment [2], in experiment [3], in [4], in [5] and in experiment [6] was “inactive” in each case. Besides, the Potency result in experiment [7], in experiment [8], in experiment [9] and in [14] was “inactive” each time. Further, the Potency in experiment [10] was 15.5 µM (active).
`c1csc(-c2ccc(-c3cccs3)s2)c1`: the Potency result in experiment [1], in [2], in experiment [3], in experiment [4], in experiment [6] and in experiment [7] was “inactive” throughout. The Potency result in experiment [8], in experiment [9], in [13] and in [14] was “inactive” throughout. Besides, the Potency was 19.3 µM (active) in experiment [5], 17.8 µM (active) in experiment [15], 10 µM (active) in [11] and 1.12 µM (active) in experiment [12].
On to `COc1cnc(OC)n2nc(NS(=O)(=O)c3c(OCC(F)F)cccc3C(F)(F)F)nc12`, for which the Potency entry in [1], in experiment [2], in [3], in experiment [4], in [5] and in [6] was “inactive” throughout. Also, the Potency result in [7], in experiment [8], in experiment [9], in experiment [10] and in experiment [13] was “inactive” each time. For the same compound, the Potency in experiment [11] is 35.6 µM (active).
For `CCCCC(CC)COC(=O)OOC(C)(C)C` (stereo not drawn), the Potency result in experiment [1], in experiment [2], in experiment [3], in experiment [4], in experiment [5] and in [6] was “inactive” each time. Moreover, the Potency entry in experiment [7], in experiment [8], in experiment [9], in experiment [11], in experiment [13] and in experiment [14] was “inactive” throughout.
As for `CC(=O)[O][Sn]([c]1ccccc1)([c]1ccccc1)[c]1ccccc1`, the Potency in experiment [1] was 0.306 µM (active); in [2] it was 0.154 µM (active); in [3], 0.122 µM (active); in [4], 2.73 µM (active); in [5] it was 0.243 µM (active); in experiment [10] it was 0.2 µM (active). Also, the Potency was 5.03 µM (active) in [15], 0.894 µM (active) in experiment [11], 1.1 µM (active) in experiment [13] and 12.6 µM (active) in experiment [14]. Besides, the Potency result in [6], in [8] and in experiment [9] was “inactive” each time.
On to `O=C(O)CCCCCCNC1c2ccccc2CCc2ccccc21`, for which the Potency entry in [1], in experiment [2], in [3], in experiment [4], in experiment [5] and in [6] was “inactive” in each case. For the same compound, the Potency entry in experiment [7], in experiment [8], in [9], in [11], in experiment [12] and in experiment [13] was “inactive” each time. For the same compound, the Potency entry in experiment [14] is “inactive”.
Turning to `OCC(Br)CBr` (stereo not drawn), the Potency result in experiment [1], in experiment [2], in experiment [3], in experiment [4], in experiment [5] and in [6] was “inactive” throughout. Also, the Potency entry in [7], in experiment [8], in experiment [9], in [15], in experiment [11] and in experiment [13] was “inactive” each time. Moreover, in experiment [14], the Potency entry is “inactive”.
For `CN/C(=N\[N+](=O)[O-])NCc1cnc(Cl)s1`, the Potency entry in experiment [1], in [2], in experiment [3], in [4], in experiment [5] and in experiment [6] was “inactive” each time. The Potency result in experiment [7], in experiment [8], in [9], in experiment [11], in [12] and in experiment [13] was “inactive” throughout. The Potency result in experiment [14] was “inactive”.
Regarding `c1cc[n+]2c(c1)-c1cccc[n+]1CC2`, the Potency result in experiment [1], in [2], in experiment [3], in [4], in experiment [5] and in experiment [6] was “inactive” in each case. Further, the Potency entry in experiment [7], in [8], in experiment [9], in experiment [11] and in experiment [13] was “inactive” throughout. For the same compound, the Potency in [15] is 9.77 µM (active); in [12] it was 30.9 µM (active).
For the compound `N#CC(C#N)=NNc1cccc(Cl)c1`, the Potency result in [1], in experiment [3], in experiment [5], in experiment [6], in experiment [7] and in experiment [8] was “inactive” throughout. Further, the Potency result in experiment [9] was “inactive”. The Potency in experiment [2] is 3.86 µM (active); in [4], 24.3 µM (active); in experiment [10], 63.3 µM (active); in experiment [11], 8.94 µM (active); in experiment [14], 11.2 µM (active).
